From PubChem BioAssay (EPA / NIEHS)
Where “and” joins values, the source holds several entries; their conditions need not be identical. Equal entries are not always repeated. Where a structure was tested more than once in an assay, its records may differ in their call. Calls of active or inactive are those of the source. How the source made its calls: active means hit-call score of the fitted dose curve at least 0.9, where 1 is the maximum; inactive means score below 0.9.

Legend:
[1] = ATG_ISRE_CIS: Attagene CIS-FACTORIAL HepG2 Assay for human Interferon Regulatory Factor 1 (IRF1) binding to an Interferon-Stimulated Response Element (ISRE) (AID 2282948); conditions: HepG2 ISRE cis-reporter (Attagene), mRNA transcription readout; actives raise or lower the signal
Summary of the method: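 Transiently transfected HepG2 cells carrying cis-element reporter units, dosed 24 hours. Reporter mRNA quantified by RT-PCR, fluorescent primer extension, HpaI digestion and capillary electrophoresis. Bidirectional fitting relative to DMSO.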

[2] = ATG_M_32_CIS: Attagene CIS-FACTORIAL HepG2 Assay for M32 Transcription Factor (Internal Marker) (AID 2282949); conditions: HepG2 Attagene cis-factorial M32 reporter, mRNA; actives raise or lower the signal;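 further: background control marker of the multiplexed CIS panel rather than a real target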
Summary of the method: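 Fluorescent capillary electrophoresis peaks of HpaI-digested, FAM-labelled RT-PCR reporter products give the signal. Source: transiently transfected human liver HepG2 cells, 24 h after chemical dosing; bidirectional fitting against DMSO.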

[3] = ATG_M_06_CIS: Attagene CIS-FACTORIAL HepG2 Assay for M06 Transcription Factor (Internal Marker) (AID 2282950); conditions: HepG2 Attagene CIS-FACTORIAL M06 internal marker reporter; actives raise or lower the signal
Summary of the method: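 Steps: transfect HepG2 with multiplexed cis-element reporter constructs; dose chemical 24 h; extract RNA with DNase treatment; reverse-transcribe, PCR-amplify, 6-FAM label, HpaI digest; separate fragments by capillary electrophoresis. Activity fitted both directions versus DMSO.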

[4] = molecular target: Hypoxia-inducible factor 1-alpha (Homo sapiens) (UniProt Q16665); assay: ATG_HIF1a_CIS: Attagene CIS-FACTORIAL HepG2 Assay for human Hypoxia Inducible Factor 1 (HIF1A) (AID 2282951); conditions: HepG2 Attagene cis-factorial HIF1a reporter transcription; actives raise or lower the signal
Sequence of Hypoxia-inducible factor 1-alpha (Homo sapiens) (Q16665 whole entry, looked up): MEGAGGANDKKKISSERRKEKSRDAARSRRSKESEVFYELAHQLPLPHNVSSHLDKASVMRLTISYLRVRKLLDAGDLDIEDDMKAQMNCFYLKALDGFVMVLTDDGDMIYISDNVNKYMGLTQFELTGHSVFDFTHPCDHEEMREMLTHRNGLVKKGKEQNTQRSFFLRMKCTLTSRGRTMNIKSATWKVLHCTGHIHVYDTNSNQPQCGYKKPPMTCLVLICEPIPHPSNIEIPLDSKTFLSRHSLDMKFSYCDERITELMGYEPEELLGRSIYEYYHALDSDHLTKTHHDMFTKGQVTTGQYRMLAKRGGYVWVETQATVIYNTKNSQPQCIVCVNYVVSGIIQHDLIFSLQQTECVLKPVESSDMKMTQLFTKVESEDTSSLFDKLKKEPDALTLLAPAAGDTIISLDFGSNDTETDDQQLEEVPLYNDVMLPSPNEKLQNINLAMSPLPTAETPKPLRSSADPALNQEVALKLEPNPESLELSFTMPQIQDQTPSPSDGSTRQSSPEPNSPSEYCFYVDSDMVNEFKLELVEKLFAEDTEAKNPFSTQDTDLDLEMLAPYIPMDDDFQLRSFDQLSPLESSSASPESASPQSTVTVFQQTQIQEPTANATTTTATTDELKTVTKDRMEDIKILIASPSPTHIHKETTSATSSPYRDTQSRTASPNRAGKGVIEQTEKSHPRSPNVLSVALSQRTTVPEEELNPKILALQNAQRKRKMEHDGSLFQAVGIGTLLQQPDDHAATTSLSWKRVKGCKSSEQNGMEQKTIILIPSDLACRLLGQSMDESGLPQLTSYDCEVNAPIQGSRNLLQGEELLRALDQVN
Summary of the method: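 Measures endogenous transcription-factor activity through cis-regulated reporter mRNA in HepG2. Cells dosed 24 h; transcripts quantified by RT-PCR with 6-FAM-labelled products separated by capillary electrophoresis; DMSO serves as negative control.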

[5] = molecular target: Hepatocyte nuclear factor 6 (Homo sapiens) (UniProt Q9UBC0); assay: ATG_HNF6_CIS: Attagene CIS-FACTORIAL HepG2 Assay for human Hepatocyte Nuclear Factor 6 (HNF6) (AID 2282952); conditions: HepG2 Attagene cis-factorial HNF6 reporter transcription; actives raise or lower the signal
Sequence of Hepatocyte nuclear factor 6 (Homo sapiens) (Q9UBC0 whole entry, looked up): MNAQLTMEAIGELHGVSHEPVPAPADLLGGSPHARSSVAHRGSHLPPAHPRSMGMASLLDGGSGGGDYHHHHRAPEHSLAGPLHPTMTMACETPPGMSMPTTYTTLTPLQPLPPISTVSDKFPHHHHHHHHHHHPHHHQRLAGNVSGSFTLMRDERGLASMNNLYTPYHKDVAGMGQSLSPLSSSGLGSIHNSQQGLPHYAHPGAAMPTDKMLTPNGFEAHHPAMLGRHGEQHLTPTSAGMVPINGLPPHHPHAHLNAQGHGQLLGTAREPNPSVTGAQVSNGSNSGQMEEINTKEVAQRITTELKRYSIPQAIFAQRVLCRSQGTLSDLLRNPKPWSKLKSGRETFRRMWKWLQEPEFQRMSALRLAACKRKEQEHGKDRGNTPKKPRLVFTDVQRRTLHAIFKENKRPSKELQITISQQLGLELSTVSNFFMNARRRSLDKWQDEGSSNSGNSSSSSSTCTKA
Summary of the method: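 Transiently transfected HepG2 cells expressing cis-regulated reporter transcription units were exposed to chemical for 24 h in a 24-well format. Reporter transcript abundance was determined by fluorescence capillary electrophoresis.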

[6] = molecular target: Heat shock factor protein 1 (Homo sapiens) (UniProt Q00613); assay: ATG_HSE_CIS: Attagene CIS-FACTORIAL HepG2 Assay for human Heat Shock Transcription Factor 1 (HSE) (AID 2282953); conditions: HepG2 HSE cis-reporter, Attagene RNA transcription; actives raise or lower the signal
Sequence of Heat shock factor protein 1 (Homo sapiens) (Q00613 whole entry, looked up, the tested form may be a part): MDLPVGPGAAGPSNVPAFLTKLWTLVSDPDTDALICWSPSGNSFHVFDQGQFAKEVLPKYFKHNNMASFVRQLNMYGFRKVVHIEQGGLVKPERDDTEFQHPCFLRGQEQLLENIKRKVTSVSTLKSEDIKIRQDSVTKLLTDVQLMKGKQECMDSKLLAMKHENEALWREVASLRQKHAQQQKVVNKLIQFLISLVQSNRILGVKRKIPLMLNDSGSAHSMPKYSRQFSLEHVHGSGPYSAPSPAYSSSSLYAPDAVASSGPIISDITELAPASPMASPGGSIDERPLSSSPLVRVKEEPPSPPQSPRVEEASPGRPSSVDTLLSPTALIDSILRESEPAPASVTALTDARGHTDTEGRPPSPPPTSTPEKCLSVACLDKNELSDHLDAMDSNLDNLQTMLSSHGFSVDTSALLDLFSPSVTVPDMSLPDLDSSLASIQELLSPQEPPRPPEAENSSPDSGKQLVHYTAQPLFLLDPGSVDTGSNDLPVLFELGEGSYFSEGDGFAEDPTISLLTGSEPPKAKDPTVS
Summary of the method: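 Cells were transfected with cis-element-driven reporter constructs, dosed for 24 h, then total RNA was reverse-transcribed and reporter cDNA amplified, FAM-labelled and digested with HpaI. Fragments were resolved by capillary electrophoresis; gain or loss was fitted against DMSO.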

[7] = ATG_MRE_CIS: Attagene CIS-FACTORIAL HepG2 Assay for human Metal Responsive Element (MRE) (AID 2282954); conditions: HepG2 MRE cis-reporter transcription, Attagene multiplex; actives raise or lower the signal
Summary of the method: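 Step one: transfect HepG2 with cis-regulated reporter units. Step two: dose 24 h. Step three: isolate RNA, RT-PCR, 6-FAM label, HpaI digest, capillary electrophoresis. Fit bidirectionally to DMSO.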

[8] = molecular target: Paired box protein Pax-6 (Homo sapiens) (UniProt P26367); assay: ATG_Pax6_CIS: Attagene CIS-FACTORIAL HepG2 Assay for human Paired Box 6 (PAX6) (AID 2282956); conditions: HepG2 CIS-FACTORIAL PAX6 reporter transcription, RNA readout; actives raise or lower the signal
Sequence of Paired box protein Pax-6 (Homo sapiens) (P26367 whole entry, looked up): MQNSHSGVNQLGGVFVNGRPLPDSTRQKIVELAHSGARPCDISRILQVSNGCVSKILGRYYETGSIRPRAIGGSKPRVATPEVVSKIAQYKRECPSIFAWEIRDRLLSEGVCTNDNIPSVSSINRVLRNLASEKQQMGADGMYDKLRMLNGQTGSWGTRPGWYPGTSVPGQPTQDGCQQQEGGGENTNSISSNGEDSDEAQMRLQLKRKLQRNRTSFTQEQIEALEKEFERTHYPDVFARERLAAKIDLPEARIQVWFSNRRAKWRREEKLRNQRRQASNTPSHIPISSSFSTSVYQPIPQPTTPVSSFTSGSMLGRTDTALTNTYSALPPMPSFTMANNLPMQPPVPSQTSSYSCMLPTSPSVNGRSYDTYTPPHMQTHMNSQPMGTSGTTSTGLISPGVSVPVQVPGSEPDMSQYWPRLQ
Summary of the method: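 HepG2 cells transiently transfected with cis-promoter-driven multiplexed reporter units sensing endogenous transcription factor activity; 24 h chemical exposure. Reporter mRNA quantified by RT-PCR, 6-FAM labelling, HpaI digestion and capillary electrophoresis; bidirectional fit versus DMSO baseline.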

[9] = ATG_PXRE_CIS: Attagene CIS-FACTORIAL HepG2 Assay for human Pregnane X Receptor Element (PXRE) (AID 2282957); conditions: HepG2 Attagene CIS-FACTORIAL PXRE reporter, mRNA; actives raise or lower the signal
Summary of the method: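 Cis-element reporter mRNA in human hepatoma HepG2 cells is measured 24 h post-dosing by RT-PCR, primer-extension labeling and capillary electrophoresis; gain or loss of signal is fitted relative to DMSO.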

[10] = ATG_PPRE_CIS: Attagene CIS-FACTORIAL HepG2 Assay for human Peroxisome Proliferator-activated Response Element (PPRE) (AID 2282958); conditions: HepG2 PPRE cis-element reporter, Attagene transcription factor profiling; actives raise or lower the signal
Summary of the method: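 Cells are first transfected transiently with the multiplexed reporter library, then dosed for 24 h. Total RNA is reverse-transcribed, amplified, fluorescently end-labeled and HpaI-cut before capillary electrophoresis; activity is fitted bidirectionally against DMSO controls.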

[11] = ATG_RORE_CIS: Attagene CIS-FACTORIAL HepG2 Assay for human RAR-related Orphan Receptor Element (RORE) (AID 2282959); conditions: HepG2 Attagene cis-factorial RORE reporter, mRNA; actives raise or lower the signal
Summary of the method: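 Cells were HepG2 carrying transfected cis-regulated reporter constructs, dosed for 24 hours. Total RNA was reverse-transcribed and reporter cDNA amplified, fluorescently labeled and sized by capillary electrophoresis. Activity was fitted bidirectionally relative to DMSO.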

[12] = ATG_Sox_CIS: Attagene CIS-FACTORIAL HepG2 Assay for human SRY-box transcription factor (SOX) (AID 2282960); conditions: HepG2 Attagene cis-factorial SOX reporter, mRNA; actives raise or lower the signal
Summary of the method: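 Transient MRTU transfection of HepG2; 24 h compound incubation; TriZol RNA, oligo(dT) RT, PCR, 6-FAM primer extension, HpaI cut, CE. Bidirectional fit, DMSO = baseline.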

[13] = molecular target: Transcription factor Sp1 (Homo sapiens) (UniProt P08047); assay: ATG_Sp1_CIS: Attagene CIS-FACTORIAL HepG2 Assay for human Specificity Protein 1 (Sp1) (AID 2282961); conditions: HepG2 Sp1 cis-reporter transcription, actives raise or lower the signal
Sequence of Transcription factor Sp1 (Homo sapiens) (P08047 whole entry, looked up): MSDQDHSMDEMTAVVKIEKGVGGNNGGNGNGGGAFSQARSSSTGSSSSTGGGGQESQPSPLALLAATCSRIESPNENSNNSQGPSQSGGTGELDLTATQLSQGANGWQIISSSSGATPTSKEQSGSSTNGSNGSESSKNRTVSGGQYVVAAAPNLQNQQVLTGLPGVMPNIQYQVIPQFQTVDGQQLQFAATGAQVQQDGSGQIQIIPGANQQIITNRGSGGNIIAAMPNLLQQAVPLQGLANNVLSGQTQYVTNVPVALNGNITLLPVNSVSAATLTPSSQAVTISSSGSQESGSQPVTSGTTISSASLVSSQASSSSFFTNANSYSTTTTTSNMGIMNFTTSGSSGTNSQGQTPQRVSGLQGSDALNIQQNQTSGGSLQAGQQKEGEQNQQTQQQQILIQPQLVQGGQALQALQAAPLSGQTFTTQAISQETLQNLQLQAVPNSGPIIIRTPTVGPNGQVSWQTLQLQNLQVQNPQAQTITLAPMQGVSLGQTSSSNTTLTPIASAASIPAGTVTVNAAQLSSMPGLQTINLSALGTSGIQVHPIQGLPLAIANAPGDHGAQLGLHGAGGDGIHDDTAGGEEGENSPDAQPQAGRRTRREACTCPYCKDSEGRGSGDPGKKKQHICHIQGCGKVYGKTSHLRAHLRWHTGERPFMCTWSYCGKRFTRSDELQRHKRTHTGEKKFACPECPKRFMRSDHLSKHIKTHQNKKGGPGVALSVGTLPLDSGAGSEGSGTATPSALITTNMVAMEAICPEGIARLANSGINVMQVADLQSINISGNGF
Summary of the method: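 Endogenous Sp1 activity was gauged in human liver HepG2 cells bearing transfected reporter units under a cis-regulating promoter. After 24 h dosing, reporter mRNA was quantified by RT-PCR with capillary electrophoresis, and activity fitted bidirectionally versus DMSO.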

[14] = ATG_SREBP_CIS: Attagene CIS-FACTORIAL HepG2 Assay for human Sterol Regulatory Element Binding (SREBP) (AID 2282962); conditions: HepG2 Attagene cis-factorial SREBP reporter, mRNA; actives raise or lower the signal
Summary of the method: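 HepG2 cells transiently transfected with multiplexed cis-promoter reporter units sensing endogenous transcription factors; reporter mRNA measured 24 h after dosing by RT-PCR, 6-FAM labeling, HpaI digestion and capillary electrophoresis. Bidirectional fit versus DMSO.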

[15] = molecular target: Signal transducer and activator of transcription 3 (Homo sapiens) (UniProt P40763); assay: ATG_STAT3_CIS: Attagene CIS-FACTORIAL HepG2 Assay for human Signal Transducer and Activator of Transcription 3 (STAT3) (AID 2282963); conditions: HepG2, Attagene cis-factorial STAT3 reporter transcription; actives raise or lower the signal
Sequence of Signal transducer and activator of transcription 3 (Homo sapiens) (P40763 whole entry, looked up): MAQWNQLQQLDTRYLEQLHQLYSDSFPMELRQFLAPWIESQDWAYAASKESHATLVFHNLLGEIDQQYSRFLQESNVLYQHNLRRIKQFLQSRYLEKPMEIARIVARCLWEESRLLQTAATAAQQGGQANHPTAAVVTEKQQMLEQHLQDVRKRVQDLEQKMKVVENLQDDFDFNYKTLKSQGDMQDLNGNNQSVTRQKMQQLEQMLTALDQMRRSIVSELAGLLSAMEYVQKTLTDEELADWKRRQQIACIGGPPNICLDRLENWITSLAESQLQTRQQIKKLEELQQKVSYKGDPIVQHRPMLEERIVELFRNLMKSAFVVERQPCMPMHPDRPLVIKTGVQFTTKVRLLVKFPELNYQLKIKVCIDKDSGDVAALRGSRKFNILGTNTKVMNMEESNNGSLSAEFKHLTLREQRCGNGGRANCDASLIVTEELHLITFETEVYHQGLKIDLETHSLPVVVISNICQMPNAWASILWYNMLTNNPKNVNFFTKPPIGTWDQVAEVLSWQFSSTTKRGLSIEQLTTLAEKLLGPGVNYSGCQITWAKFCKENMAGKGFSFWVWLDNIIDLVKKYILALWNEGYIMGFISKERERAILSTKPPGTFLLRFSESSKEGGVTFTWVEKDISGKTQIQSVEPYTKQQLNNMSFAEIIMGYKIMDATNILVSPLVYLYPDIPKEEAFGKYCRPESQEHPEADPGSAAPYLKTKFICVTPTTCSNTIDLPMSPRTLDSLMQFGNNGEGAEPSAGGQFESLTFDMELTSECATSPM
Summary of the method: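 Transcript-level reporter assay. HepG2 transient MRTU transfection, 24 h exposure, fluorescence detection after RT-PCR and CE; DMSO baseline.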

[16] = ATG_TA_CIS: Attagene CIS-FACTORIAL HepG2 Assay for human TA Basal Promoter (AID 2282964); conditions: HepG2 Attagene CIS-factorial TA basal promoter reporter; actives raise or lower the signal
Summary of the method: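 Steps: transfect HepG2 with MRTUs; dose 24 h; isolate RNA, DNase-treat, reverse-transcribe; PCR and FAM-label reporter cDNA; digest with HpaI 2h at 37 C; run capillary electrophoresis. Activity fitted both directions against DMSO.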

[17] = ATG_TCF_b_cat_CIS: Attagene CIS-FACTORIAL HepG2 Assay for human T-Cell-Factor with beta-catenin (TCF/b-cat) (AID 2282965); conditions: HepG2 TCF/beta-catenin cis-reporter transcription, actives raise or lower the signal
Summary of the method: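 Using capillary electrophoresis as the read-out, labelled reporter cDNA fragments from transiently transfected HepG2 were sized and quantified. Exposure lasted 24 hours; activity in either direction was referenced to DMSO.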

[18] = ATG_TAL_CIS: Attagene CIS-FACTORIAL HepG2 Assay for human TAL Basal Promoter (AID 2282966); conditions: HepG2 Attagene cis-factorial TAL promoter reporter; actives raise or lower the signal;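 further: background control endpoint measuring basal TAL promoter reporter mRNA not a specific factor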
Summary of the method: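 In this cell-based multiplex, HepG2 liver cells bearing cis-promoter reporter constructs are dosed for 24 hours. Total RNA is reverse-transcribed and amplified, labelled fragments are sized by capillary electrophoresis, and signal changes are fitted bidirectionally versus DMSO.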

[19] = ATG_GRE_CIS: Attagene CIS-FACTORIAL HepG2 Assay for human Glucocorticoid Response Elements (GRE) (AID 2282947); conditions: HepG2 GRE cis-reporter, Attagene multiplex mRNA; actives raise or lower the signal
Summary of the method: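 Following 24 h chemical exposure of transiently transfected HepG2 cells, total RNA was reverse-transcribed and reporter cDNA amplified, fluorescently labelled and sized by capillary electrophoresis. Signal gain or loss was fitted relative to DMSO vehicle.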

[20] = ATG_PBREM_CIS: Attagene CIS-FACTORIAL HepG2 Assay for human Phenobarbital-responsive Enhancer Module (PBREM) (AID 2282955); conditions: HepG2 PBREM cis-reporter, Attagene multiplexed transcription; actives raise or lower the signal
Summary of the method: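 Fluorescence of labelled reporter cDNA fragments, resolved by capillary electrophoresis, gives mRNA induction in transfected HepG2 cells treated for 24 h; DMSO serves as negative control and baseline.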

Measured: AC50

CCCN(CCC)c1c([N+](=O)[O-])cc(C(C)C)cc1[N+](=O)[O-]
active: [9] 1.08 µM
not listed: [19] | [20]
inactive: all other assays above

ClC(Cl)(Cl)c1ccccc1
active: [9] 62.9 µM
not listed: [3] | [10] | [12] | [20]
inactive: all other assays above

N#Cc1ccc(O)cc1
not listed: [3] | [12] | [20]
inactive: all other assays above

COC(=O)C(F)(F)C(F)(F)OC(F)(C(F)(F)F)C(F)(F)OC(F)=C(F)F (configuration not stated)
active: [9] 4.84 µM and 15.2 µM and 5.55 µM | [10] 160 nM and 436 nM and 230 nM | [11] 0.451 µM | [17] 9.92 µM
inactive: [19] | [1] | [2] | [4] | [5] | [6] | [7] | [8] | [11] | [13] | [14] | [15] | [16] | [17] | [18]

Nc1ccc2ccccc2c1
not listed: [10] | [19] | [20]
inactive: all other assays above

CC(Cl)CN(C)C (configuration not stated)
not listed: [3] | [12] | [15]
inactive: all other assays above

NNC(N)=S
not listed: [3] | [9] | [20]
inactive: all other assays above

CCCCN(CCCC)SN(C)C(=O)Oc1cccc2c1OC(C)(C)C2
active: [9] 8.93 µM
not listed: [3] | [15]
inactive: all other assays above

ClC(Cl)c1ccccc1
not listed: [3] | [9]
inactive: all other assays above
